In PubChem BioAssay AID1490 (National Center for Advancing Translational Sciences (NCATS), 2009) one finds largest response in the series, negative = inhibition and Potency data, which are given here for 95 molecules.

Where “and” joins values, the source holds several entries; their conditions need not be identical. Identical values can stand only once. Out of some 310,000 compounds screened, about 11,000 (3.5%) were called active. Inconclusive results (about 4%) are left out. Only a selection was taken, and actives are over-represented in it overall. A number with no mark means an inactive call. The call rests on the fitted dose curve; in most records, active means well fitted inhibition curve with a large enough effect; inconclusive means small, poorly fitted or top-dose-only effect, or another doubt; inactive means no such curve, though single readings can be large or run the other way.
Potency means the concentration at half of the fitted maximal effect.

For this assay, the target named is 4'-phosphopantetheinyl transferase ffp (Bacillus subtilis) (UniProt Q9F4F7). Kind of assay: qHTS Assay for Inhibitors of Bacillus subtilis Sfp phosphopantetheinyl transferase (PPTase).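 Further: the enzyme is Sfp with the accession as filed and its product quenches rhodamine fluorescence.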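 On largest response in the series, negative = inhibition: 0% = enzyme reaction without inhibitor and -100% = no enzyme wells.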 The following applies: Biochemical Sfp PPTase activity. The method, boiled down: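 After 15 min at room temperature with compound, 15 nM Sfp received 5 uM rhodamine-CoA plus 12.5 uM BHQ-2-ybbR (50 mM Hepes pH 7.6, 10 mM MgCl2). Rate came from the fluorescence difference over 30 min, ex 525/em 598 nm.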
For `Cc1ccccc1Nc1nc(-c2cccnc2)cs1`, the largest response in the series, negative = inhibition is -24.9%.
Still for that read-out and setting: the result for `O=C(OCCN=C1NS(=O)(=O)c2ccccc21)c1cccc([N+](=O)[O-])c1` reads 0.751%.
As for `Cc1ccc(/C([O-])=C(/C(=S)NCc2ccco2)[n+]2ccccc2)cc1[N+](=O)[O-]`, the Potency was 25.1 µM (active).
With `Cn1c(Cn2nnc3ccccc32)nnc1SCC(=O)c1ccccc1F`, the Potency was 50.1 µM (active).
As for `O=C(NCc1ccc(Cl)cc1)c1cc(=O)nc2sc(-c3ccccc3)nn12`, the largest response in the series, negative = inhibition was 1.8%.
Same read-out and setting: the result for `CCOc1cc2[nH]c(=O)n(Cc3ccc(C(=O)NCCCN4CCCC4=O)cc3)c(=O)c2cc1OCC` reads 9.7%; that for `CCc1nc2ccc(C(=O)N3CCN(c4cccc(Cl)c4)CC3)cc2nc1CC`, -10.1%.
In the case of `CN1C(=O)CN2CCc3ccccc3C2c2cc(Cl)ccc21` (stereo not given), the largest response in the series, negative = inhibition was 11%.
On to `Cn1c(=O)c2c(SCC(=O)NCC3CCCO3)nc(CC(C)(C)C)nc2n(C)c1=O` (stereo not given), for which the largest response in the series, negative = inhibition was -16%.
In the case of `COC(=O)C1=C(C)N=C2SC(C)C(=O)N2C1/C=C/c1ccccc1` (stereo not given), the largest response in the series, negative = inhibition is 18.9%.
Take `Cc1ccc(-n2c(C)nnc2SCC(=O)NC2CC2)cc1`: the largest response in the series, negative = inhibition is 4.57%.
Same read-out and setting: next, `Cc1nc2sc(C(c3ccco3)N3CCOCC3)c(O)n2n1` (stereo not given): -2.77%; `CCCCN(C)CCCNC(=O)c1cc(-c2cccs2)nc2ccccc12`: -6.84%.
With `CCN(CC)c1ccc2oc(=O)c(C)nc2c1`, the Potency is 14.1 µM (active).
As for `CNc1nc(-c2ccccc2)cc(-c2ccccc2)n1`, the largest response in the series, negative = inhibition is -1.57%.
Take `COc1ccccc1NC(=O)CCC(=O)N1CC(C)Oc2ccc(C)cc21` (stereo not given): the largest response in the series, negative = inhibition is 6.52%.
Still for that read-out and setting: next, `O=C(c1cc2ccccc2o1)N1CCN(Cc2ccccc2)CC1`: 8.96% and -10.3%; `COC(OC)c1ccnc(SCc2ccccc2Cl)n1`: -3.61%.
Consider `CN1CCc2c(sc3c2c(NCc2ccco2)nc2nnnn23)C1`, for which the Potency was 11.2 µM (active).
For the molecule `CCOC(=O)N1CC=C2C(C#N)=C(N)C(C#N)(C#N)[C@H](c3cccs3)[C@H]2C1`, the largest response in the series, negative = inhibition was -5.72%.
The same measure, in the same setting: the result for `NS(=O)(=O)c1ccc(NC(=S)NC(=O)c2cccc(Br)c2)cc1` reads -13.6%.
`Cc1cccc(NC(=O)C(C)SCc2ccccc2)c1` (stereo not given): the largest response in the series, negative = inhibition was 3.73%.
The same measure, in the same setting: next, `O=C(COC(=O)c1cccs1)NCc1cccs1`: 10.5%.
Regarding `O=C(NC1CCCCC1)C1CCC(CNS(=O)(=O)c2ccccc2)CC1` (stereo not given), the largest response in the series, negative = inhibition was -16.9%.
In the case of `CCC(C)NCC(=O)Nc1ccc([N+](=O)[O-])cc1C(=O)Nc1ccccc1F` (stereo not given), the largest response in the series, negative = inhibition is 8.61%.
Regarding `O=C(NCC1CC1)C1(C(F)(F)F)C/C(=C\CCO)CCCO1` (stereo not given), the largest response in the series, negative = inhibition is 1.74%.
Still for that read-out and setting: next, `CCN(CC(=O)Nc1ccc(Cl)c(S(=O)(=O)N(C)C)c1)Cc1nc2ccccc2c(=O)[nH]1`: -31.5%.
Still for that read-out and setting: the result for `CCCc1cc(C(=O)Nc2ccc(Cl)cn2)cs1` reads 2.86%.
With `N#Cc1ccsc1NC(=O)CN1CCCCC1`, the Potency is 89.1 µM (active).
For `O=S(=O)(c1ccc(Br)cc1)c1nc(-c2ccccc2)oc1N1CCOCC1`, the largest response in the series, negative = inhibition is -5.06%.
For `CCS(=O)(=O)Nc1ccc(C(=O)NCCSc2ccccc2)cc1`, the largest response in the series, negative = inhibition is 22%.
Same read-out and setting: the result for `O=C(O)COc1nsnc1N1CCOCC1` reads 18.9%; that for `COCCn1c(N)c(NCc2ccccc2)c(=O)[nH]c1=O`, -5.84%.
On the same count and under the same terms, the result for `CN(C)C(=O)Cn1c(=O)n(S(=O)(=O)c2ccccc2)c2ccccc21` reads -0.847%.
`O=C(O)[C@@H](S)[C@H](S)C(=O)O`: the Potency is 1.12 µM (active).
In the case of `O=C(CN1CCN(S(=O)(=O)c2ccc(Cl)s2)CC1)NCc1ccc(Cl)cc1`, the Potency was 56.2 µM (active).
As to `Cc1ccc(C(C)(C)C)c(OCCCCN2CCCC2)c1`, the largest response in the series, negative = inhibition was -28.7%.
Still for that read-out and setting: the result for `Cc1cc2c(cc1S(=O)(=O)CCC(=O)NCc1ccccc1)OCC(=O)N2` reads 18.5%.
Take `Nn1c(SCC(=O)Nc2nccs2)nncc1=O`: the Potency is 22.4 µM (active).
In the case of `CCCCc1nnc(NC(=O)CS(=O)(=O)Cc2ccccc2)s1`, the largest response in the series, negative = inhibition was 8.57%.
Regarding `COc1ccc(NC(=O)Cn2ncn3c(cc4ccccc43)c2=O)c(OC)c1OC`, the largest response in the series, negative = inhibition was 14.8%.
Same read-out and setting: the result for `COc1ccc(/C=C(\C#N)c2c[nH]c3ccccc23)cc1` reads 10.3%; that for `CCC1Sc2ccc(S(=O)(=O)CCC(=O)NCc3cccs3)cc2NC1=O` (stereo not given), 20.6%.
As for `CC(C)(C)C(=O)OCc1nc(-c2ccc(O)c(O)c2)cs1`, the Potency was 56.2 µM (active).
Consider `NC(=O)CC(NC(=O)Cc1ccc(Br)cc1)c1ccc(NC2CC3CCC2C3)c([N+](=O)[O-])c1` (stereo not given), for which the largest response in the series, negative = inhibition was 15.4%.
As to `Cc1cc(OC(=O)c2ccc(OC(C)C)cc2)c([N+](=O)[O-])c(=O)[nH]1`, the largest response in the series, negative = inhibition is 16.6%.
Still for that read-out and setting: the result for `COc1ccc(NC(=O)CSc2nncc(=O)n2N)cc1OC` reads 9.26%.
In the case of `Cc1cc(-c2n[nH]c(=S)n2/N=C/C(Br)=C/c2ccccc2)n[nH]1`, the Potency was 39.8 µM (active).
With `Cc1cccc(CSc2nc3c(c(=O)n2C)SCC3)c1`, the Potency is 50.1 µM (active).
As to `CC1CN(C(=S)Nc2ccccc2F)CC(C)O1` (stereo not given), the largest response in the series, negative = inhibition was -11.5%.
Turning to `Cc1cccc(C(=O)OC(C)CN2CCCC2)c1` (stereo not given), the largest response in the series, negative = inhibition was 6.65%.
On the same count and under the same terms, next, `CCc1ccc2[nH]c(=O)c(Cc3ccccc3)c(O)c2c1`: 0.106%.
Regarding `CCN(CC)S(=O)(=O)c1cc([N+](=O)[O-])ccc1N=Nc1c(O)n(C)c2ccccc12`, the largest response in the series, negative = inhibition is 22.9%.
On the same count and under the same terms, next, `O=c1[nH]c(SCc2ccccc2)nnc1-c1ccccc1`: 15.9%.
As for `Cc1cc(OCc2ccc(C(=O)Nc3ccc(C(=O)O)cc3)o2)ccc1Cl`, the largest response in the series, negative = inhibition was 0.726%.
On the same count and under the same terms, next, `CCOC(=O)[C@]1(C(/C=C/c2ccco2)NC(=O)OC)CCCC1=O` (stereo not given in full): -6.29%; `CCCn1c2ccccc2c2cnn(CC(=O)NCCCN3CCCCC3CC)c(=O)c21` (stereo not given): 4.88%; `Cc1ccc(NC(=O)O[C@@H]2C(=O)c3cc(Br)ccc3O[C@H]2c2ccc3c(c2)OCO3)cc1Br`: -5.42%.
Regarding `CC(=O)c1ccc(NC(=O)Nc2ccc([N+](=O)[O-])cc2C)cc1`, the largest response in the series, negative = inhibition is 10.3%.
Still for that read-out and setting: the result for `O=C(/C=C/c1cccc([N+](=O)[O-])c1)N1CCN(Cc2ccccc2)CC1` reads 2.23%.
Take `COc1c(O)ccc2c1CN1CCc3cc4c(cc3C1C2)OCO4` (stereo not given): the Potency is 35.5 µM (active).
`O=C(c1ccc(Br)o1)N1CCN(CCOc2ccccc2)CC1`: the largest response in the series, negative = inhibition is 15.3%.
Still for that read-out and setting: the result for `CCOc1ccccc1/C=N/NC(=O)CNC(=O)COc1ccccc1` reads 13.5%.
Still for that read-out and setting: next, `COc1cccc(C(=O)Nc2nnc(S(=O)(=O)N3CCCCC3)s2)c1`: 6.22%.
On to `Cc1cc2nc3c(=O)n(Cc4ccccc4)c(=O)[nH]c3nc2cc1N`, for which the Potency is 20 µM (active).
Consider `Cc1cccc(N2C(=O)SC(SC(=Nc3ccccc3)Nc3ccccc3)C2=O)c1` (stereo not given), for which the Potency was 10 µM (active).
`Nc1nnnn1CC(=O)N/N=C/c1ccc(-c2cccc(Cl)c2)o1`: the Potency was 25.1 µM (active).
Consider `CCOC(=O)c1c(-n2cnnn2)sc(C)c1C`, for which the Potency was 35.5 µM (active).
Turning to `O=S(=O)(NC(=S)Nc1ccccc1)c1ccc(F)cc1`, the Potency was 20 µM (active).
Regarding `Cc1ccccc1NC(=O)CN1C(=O)N/C(=C\c2cccn2-c2cccc(C(=O)O)c2)C1=O`, the Potency was 20 µM (active).
With `CS(=O)(=O)Nc1cccc(C2=NN(C(=O)c3cccc(F)c3)C(c3cccs3)C2)c1` (stereo not given), the largest response in the series, negative = inhibition was 4.93%.
Same read-out and setting: next, `CC1=C(C(=O)OC2CCCCC2)C(c2ccccc2F)NC(=O)N1` (stereo not given): 7.52%.
On the same count and under the same terms, the result for `CC(C)[C@H](NC(=O)N1c2ccccc2NC(=O)[C@@H]1C(C)C)C(=O)N[C@H](C(=O)O)c1ccccc1` reads 21%.
With `CC(C)n1c(O)c(N=Nc2ccccn2)c2ccccc21`, the Potency is 50.1 µM (active).
Consider `O=C(Nc1sc2c(c1-c1nc3ccccc3[nH]1)CCCC2)C1CC1`, for which the largest response in the series, negative = inhibition was 11.4%.
Still for that read-out and setting: the result for `CCOC(=O)[C@@H]1[C@H]2COc3cc(OC)ccc3[C@H]2N2C(=O)N(c3ccc(F)cc3)C(=O)[C@]12C` reads 11.1%; that for `CC(C)(C)NCC(O)COc1cccc2[nH]c(=O)[nH]c12` (stereo not given), 6.07%.
Consider `N#Cc1c(N2CCCCC2)nc(N)c2c(N)nc(SCC(=O)O)cc12`, for which the Potency was 8.91 µM (active).
As for `O=C(Cn1nnc(-c2ccccc2)n1)N/N=C/c1ccc(-c2ccc(Cl)cc2)o1`, the largest response in the series, negative = inhibition was 25.9%.
In the case of `Cc1nonc1NC(=O)c1oc2ccccc2c1C`, the largest response in the series, negative = inhibition is -2.27%.
On the same count and under the same terms, next, `Cc1ccc2nc(Nc3ncc4c(n3)CC(C)(C)CC4=O)nc(C)c2c1`: 4.59%.
Take `COc1ccc(/C(C)=N\NC(=O)c2ccc(-c3ccccc3)cc2)c(F)c1`: the largest response in the series, negative = inhibition is 12.8%.
On the same count and under the same terms, next, `COc1cccc(CCNC(=O)c2cccc(NC(=O)C3=C(C)OCCS3)c2)c1`: 3.98%.
`CCOc1cc(C(=S)N2CCOCC2)ccc1OS(=O)(=O)c1ccc(Br)cc1`: the largest response in the series, negative = inhibition was 22.9%.
The same measure, in the same setting: next, `COc1ccc(CCNC(=O)C(=O)NCC2OCCN2S(=O)(=O)c2ccc(OC)c(C)c2)cc1` (stereo not given): 8.83%; `Cc1ccc(CCN2CC(C(=O)NCCc3ccccc3)CC2=O)cc1` (stereo not given): 20.9%.
On to `CCn1c(CNC(=O)c2cc(OC)c(OC)c(OC)c2)cc2cc(C)ccc21`, for which the largest response in the series, negative = inhibition was -13.9%.
Same read-out and setting: the result for `COc1ccccc1C1CCN(C(=S)Nc2ccc(Br)cc2)CC1` reads 16.1%; that for `CC(C)C(=O)Nc1ccc2oc(=O)ccc2c1`, 13.6%; that for `Oc1ccc(Br)cc1/C=N/Nc1ccccn1`, 5.24%.
Still for that read-out and setting: next, `COc1cc(C(=S)N2CCOCC2)cc(OC)c1OC(=O)c1ccc([N+](=O)[O-])cc1[N+](=O)[O-]`: 7.82%; `Brc1ccccc1/C=N/Nc1nc2ccccc2o1`: -1.43%.
Consider `Clc1ccccc1-c1cc(NCCN2CCOCC2)ncn1`, for which the Potency was 79.4 µM (active).
`COc1cc2c(cc1OC)CN(CC(=O)Nc1ccc(F)cc1)CC2`: the largest response in the series, negative = inhibition was 2.33%.
Take `COC(=O)C1=C(C)NC2=C(C(=O)c3ccccc32)C1c1ccc(-c2ccc(C(=O)O)cc2)o1` (stereo not given): the Potency is 14.1 µM (active).
